# Hits are enriched below; roughly 3.8% of the tested compounds scored in any of these assays.
# Hsp70 act: switches on Hsp70 transcription; HeLa Hsp70 promoter luciferase reporter, luminescence; scaled: vehicle 0, proteasome-inhibitor control 100%; activation, % at 10 µM; 0.04% of 200,000 active; AID 1203;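 active = activation above the mean across all tested compounds plus 3 SD, cutoff set per campaign, cut at about 5.5% in these data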;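 also: 100% = MG132 at 30 µM as the positive control and 0% = DMSO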
# HSP90 refold inh: HSP90 refolding inhibition in rabbit reticulocyte lysate | luciferase refolding luminescence, 3 h | AID 1789 | 0.91% of 290,000 active | inhibition, % at 5.6 µM;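 active = inhibition above the screen-wide mean plus 3 SD, computed separately per campaign, cut at about 16% in these data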;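 also: 0% = DMSO wells and 100% = 60 µM geldanamycin wells; inhibitors lower the luminescence because luciferase stays unfolded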
# HSF1 inhib: HSF1 inhibition; 0.77% of 300,000 active; AID 2098; NIH3T3-HGL HSE-luciferase, MG132-induced, luminescence 8 h; stronger effect = lower value; activity change, negative = inhibition, % at 7.5 µM (by protocol);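 active = more than half of replicate wells show activity change below -50%, luminescence cut by over half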;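 also: luciferase reports HSF-1 transcriptional activity via heat shock element; 0% = median of DMSO wells and -100% = zero luminescence signal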
# NALP1 yeast inh: NALP1 inhibition | S. cerevisiae NALP1/ASC/caspase-1 growth, X-gal OD620, 72 h | inhibition, % at 10 µM | 0.61% of 280,000 active; in the data active = inhibition mostly above about 24%, no sharp cut-off; inactive = mostly below about 32%
# HSF-1 act: increases HSF-1 driven luciferase reporter signal. 1.7% of 300,000 active. NIH3T3-HGL HSF-1 luciferase reporter, MG132, 8 h; 100% = twice DMSO control signal. activation, % at 9 µM;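 active = mean replicate activation of at least 50% with a set share of replicates each reaching 50%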;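 also: 0% = median of the neutral control wells and 100% = twice that signal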
# p-CIP stab down: compounds decreasing mouse p/CIP protein stability. decrease of EGFP signal, % at 10 µM. F442A p/CIP-EGFP cells, EGFP fluorescence, 16 h. Q05BA5. AID 1984. 0.01% of 290,000 active;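 active = EGFP signal decrease of at least 30% at 10 µM or well 3 SD below plate mean, unless failing retest; inactive = the rest, including hits failing retest or dose response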
# An asterisk follows results filed as active; . = no result given.
SMILES,Hsp70 act,HSP90 refold inh,HSF1 inhib,NALP1 yeast inh,HSF-1 act,p-CIP stab down
Cc1nc(S(=O)(=O)Nc2ccc3c(c2)OCCO3)cn1C,.,-1,-7,.,-7,-6
CCn1cc(CN2CCC(n3nccc3NC(=O)c3ccc(OC)cc3)CC2)cn1,.,-2,-9,16,-2,-3
Cc1ccc(CNC(=O)c2cccc(-n3cnnn3)c2)cc1,0,5,-8,43*,-6,7
O=C(O)COc1ccc(/C=N/NC(=O)c2ccccc2Br)cc1,0,1,-67*,-2,-74,8
Cc1ccc(C(=O)CSc2nsc(C)c2C#N)cc1,0,-3,11,28,16,-9
Cc1cc(NC(=O)c2ccc3nc(C)sc3c2)no1,0,0,-67*,10,-73,-7
COc1cc(C2Nc3cc(Cl)c(S(N)(=O)=O)cc3S(=O)(=O)N2)cc(OC)c1OC (stereo not drawn),0,-4,6,10,24,1
COc1ccc(N=Nc2n(C)c3ccccc3[n+]2C)cc1,.,79*,-27,0,-45,-13
Fc1cccc(Cl)c1/C=C/c1cnc2ccccc2n1,.,17*,-30,14,-30,-9
Cc1cc(NC(=O)c2ccc(NC(=O)c3cccs3)cc2)no1,0,3,1,18,10,-8
COc1ccc(CCNCC(=O)Nc2ccc(C)c(S(=O)(=O)N(C)C)c2)cc1OC,.,2,2,36*,-8,3
CCc1ccc(C(=O)NC2CCCCC2)s1,0,-1,26,0,54*,11
Cc1cc(C(=O)Nc2ccc3ccccc3c2)oc1C,.,7,14,14,39,0
COCCNC(=O)CCCn1c(=O)c2cc(OC)c(OC)cc2n(CC(=O)c2ccccc2)c1=O,0,-3,-4,0,-14,0
CSCC[C@H](NC(=O)[C@@H]1Cc2ccccc2CN1)C(=O)Nc1ccc2c(c1)OCCO2,.,1,-52*,18,-61,5
Nc1cccc(-c2nc3ccccc3s2)c1,0,-3,11,5,28,9
CCc1cccc(CC)c1NC(=S)N1CCn2cccc2C1c1cccnc1 (stereo not drawn),0,5,-55*,11,-65,-3
CCc1ccc(C(=O)COC(=O)C2CCN(c3ccc(C(F)(F)F)cn3)CC2)cc1,.,.,2,.,-4,.
Cc1ccc(NC(=O)N2CCCc3ccccc32)cc1C,.,0,-10,13,-33,-1
COc1ccc(NC(=O)CN(C)C(=O)c2ccc(N3CCCCCC3)c([N+](=O)[O-])c2)cc1,.,.,23,.,67*,.
CC1CCCC(C)N1C(=O)CSc1ccc(-c2ccc3c(c2)OCCO3)nn1 (stereo not drawn),.,-2,-88*,7,-91,-15
CC(C)(C)c1nnc(NC(=O)Nc2ccc(Cl)cc2)s1,.,11,1,14,24,-12
CC(=O)Oc1ccccc1C(=O)Nc1ccccc1C(=O)N1CCCC1,.,-4,-4,7,5,3
COc1cc2c(cc1OC)C(c1cccc([N+](=O)[O-])c1)N(C(=O)CCC(=O)O)CC2 (stereo not drawn),.,0,6,-3,-2,-9
CCn1cc(S(=O)(=O)Nc2ccc3c(c2)OCCO3)cn1,0,16,-81*,-2,-83,-2
SMILES,Hsp70 act,HSP90 refold inh,HSF1 inhib,NALP1 yeast inh,HSF-1 act,p-CIP stab down
CC1/C(=N/O)CC(c2ccco2)NC1c1ccco1 (stereo not drawn),0,-1,4,25,31,-11
COc1cc(/C=C2\N=C(C)OC2=O)cc(Cl)c1OC(C)=O,.,-2,-13,5,-5,-5
COc1ccc(NS(=O)(=O)c2cc(NC(=O)c3ccc(C)s3)ccc2N2CCOCC2)cc1,.,3,9,-8,13,-16
COc1ccc(CN2CCN(Cc3ccc4cc(F)ccc4n3)CC2CCO)c(C)c1C (stereo not drawn),.,-3,-33,-4,-47,1
Cc1cc(/C=C2/C(=O)NN(c3ccccc3)C2=O)c(C)n1-c1cccc(O)c1,0,14,-63*,1,-69,-6
CCN(CC)S(=O)(=O)c1ccc(N2CCOCC2)c(NC(=O)c2ccc(N3CCCC3=O)cc2)c1,.,.,-2,.,3,.
COC(=O)c1ccc(N2C(=O)CC(N(C)CCc3ccc(OC)c(OC)c3)C2=O)cc1 (stereo not drawn),0,-4,4,3,6,-14
Cc1cccc(NC(=O)c2cc(=O)[nH]c3ccccc23)c1,.,-3,-8,28,-18,1
C[C@@H]1CN(C(=O)c2cc(COc3cccc(C(F)(F)F)c3)on2)C[C@H](C)O1,.,-2,56,4,95*,0
Cc1cccc(N2C(=O)CC(Sc3nnc(C)s3)C2=O)c1 (stereo not drawn),1,-4,-8,35*,1,-8
COc1ccccc1C(=O)NCCC(=O)NNC(=O)Cn1ccc(C(F)(F)F)n1,.,.,-77*,.,-82,.
S=c1[nH]nc(-c2ccncc2)n1/N=C/C=C/c1ccco1,0,6,5,-20,10,-6
O=C(COc1ccccc1)NCCSCc1ccccc1Cl,0,0,39,5,70*,15
Cn1cc(CNC(=O)C2CCC(=O)N(Cc3cccc(C(F)(F)F)c3)C2)cn1 (stereo not drawn),.,-2,2,8,13,-10
CCC(=O)N1CCN(c2ccc(NC(=O)c3ccccc3)cc2)CC1,0,2,-3,-2,2,3
NC(=O)c1cc(NC(=O)c2ccc(NS(=O)(=O)c3cccs3)cc2)cc(C(N)=O)c1,.,1,-6,.,-16,-1
S=C(Nc1ccc(Cl)c(Cl)c1)N1CCCC1,.,2,10,11,0,-5
CC(OC(=O)/C=C/c1ccc2ccccc2n1)C(=O)NCc1ccccc1 (stereo not drawn),.,.,80,.,122*,.
Cc1ccc2c(C)c(C(=O)N3CCCC(C(N)=O)C3)oc2c1C (stereo not drawn),.,1,10,-15,19,-6
Cn1c(-c2c(N)n(CCCc3ccccc3)c3nc4ccccc4nc23)nc2ccccc21,0,2,3,41*,-6,-6
Cc1c(NC(=O)C(C)OC(=O)/C=C/c2ccc(OC(F)F)cc2)c(=O)n(-c2ccccc2)n1C (stereo not drawn),.,.,8,.,9,.
O=C(COC(=O)C1C2CC3OC(=O)C1C3C2)Nc1cccc(Cl)c1 (stereo not drawn),.,-4,-64*,20,-72,-5
CCOc1ccccc1NC(=O)CCS(=O)(=O)c1cccs1,.,9,-89*,8,-92,-20
CCOC(=O)N1N=C(c2ccccc2)CC1(O)C(F)(F)F (stereo not drawn),0,-1,9,12,29,4
O=C(NC1CCCC1)C1CCN(C(=O)c2ccc(Cl)cc2)CC1,.,7,16,5,54*,-8
